# Test results from ChEMBL document CHEMBL3988442, “University of Dundee, Small-Polar-MMV Screening Library” (2021).
# The campaign covered roughly 69,000 compounds. About 10 (0.01%) showed an effect of 50% or more. What follows is part of a selection rich in strong results, with near analogues and random picks from the rest.
# Biological target: ClpP1P2 (Mycobacterium tuberculosis (strain ATCC 25618 / H37Rv)) (UniProt P9WPC5+P9WPC3)
# Assay: in vitro assay to detect presence of AMC directly proportional to the activity of ClpP1P2. GHDDI collaboration.
# Assay type: functional
# Design: scale not given: direction of the effect not stated beside the values
# Details: 50 µM
row,SMILES,Percent Effect [%]
1,Cc1cnc(N2C[C@H]3CCCC(N(C)Cc4ccccn4)[C@H]3C2)nc1 (stereo partly specified),6.27
2,COc1cccc(CN2CCCCCC2c2cccs2)c1O (stereo unspecified),-21.7
3,Cc1nc(-c2ccc(CC(=O)N3CCN(C(=O)C(C)C)CC3)cc2)cs1,88.4
4,N#Cc1ccccc1CN1C[C@@H]2CC[C@H](C1)N(CC1CC1)C2=O,-3.85
5,Cc1nn(C)c(C)c1S(=O)(=O)N1C[C@@H]2C[C@@H](C)O[C@@H]2C1,-4.66
6,O=C(Nc1ccccc1)[C@H]1CN2CC[C@H]1C[C@@H]2Cn1cc(CCO)nn1,-1.69
7,CNC(=O)[C@@H]1C[C@H]2CN(Cc3c(C)noc3C)C[C@H]2N1C(C)C,-4.22
8,O=C([C@H]1C[C@H]2OCC[C@H]2N(CC2CCOCC2)C1)N1CCCCO1,-11.4
9,Cc1ccc(CN2C[C@@H]3CCN(Cc4ccncc4)C(=O)[C@H]3C2)s1,54
10,Cc1ccc(CN2C[C@H]3CN(CC4CCN(C)CC4)C(=O)[C@H]3C2)s1,-7.79
11,CC(=O)N1CCC(N2CCN3C(=O)N(c4ccccc4)C[C@H]3C2)CC1,-1.27
12,O=C1CC[C@H]2[C@H](CCN2C(=O)C2CCOC2)N1Cc1ccncc1 (stereo partly specified),0.241
13,Cc1cccc2nc(C(=O)N3CCCC[C@]4(C)NC(=O)CCC[C@H]34)cn12,-8.66
14,COCCN1C[C@@H]2CN(Cc3cccc(F)c3)CCC[C@]2(C(=O)O)C1,-13.3
15,CN(C)C[C@]12COC[C@H]1CN(C(=O)Cc1ccc3c(c1)OCO3)C2,7.79
16,CC(=O)N1CC[C@H]2CC(=O)N(C3CCCCC3)CC[C@H]2C1,-8.93
17,Cc1noc([C@H]2CC[C@@H]3[C@@H](CCN3S(=O)(=O)C3CC3)O2)n1,16.5
18,CCS(=O)(=O)N1C[C@H]2CN(CC3CC3)C(=O)[C@H]2C1,7.7
19,C[C@H]1C[C@H]2CN(C(=O)c3cccc4c3OCCO4)CC[C@H]2O1,-0.751
20,CN(C)CCN1CCO[C@H]2CN(Cc3cnn(C)c3)C[C@H]21,-9.41
21,N#Cc1ccccc1C(=O)N1C[C@H]2CC[C@@H]1CN(c1ncccn1)C2,12.4
22,CNC(=O)[C@@]12CCO[C@@H]1CCN(Cc1ccc3c(c1)OCO3)C2,14.7
23,CC(C)=CCN1C[C@H]2CC[C@@H]1CN(CCC(=O)NCc1ccco1)C2,-17.3
24,CCCS(=O)(=O)N1C[C@@H]2CN(Cc3ccoc3)CCO[C@@H]2C1,2.92
25,CN(C)S(=O)(=O)N1C[C@@H](OCc2ccccn2)[C@H]2OCCC[C@H]21,14.2
26,O=C(N1CCCC1)N1C[C@H]2CC[C@@H]1CN(Cc1ccncc1)C2,-3.97

row,SMILES,Percent Effect [%]
1,COCCN1CC[C@@H]2CN(Cc3nccn3C)C[C@@H]2C1,3.59
2,COCC(=O)N1CCN(S(=O)(=O)c2cccs2)[C@H]2CS(=O)(=O)C[C@H]21,21.1
3,Cc1cccnc1[C@]1(O)CC[C@H]2CN(Cc3cccc(Cl)c3Cl)C[C@H]21,0.575
4,CN(C)C(=O)N1CCC[C@]2(C(=O)N(C)C)CN(c3ccccn3)C[C@@H]2C1,-16.1
5,O=C(CCC(F)(F)F)N1CCN(Cc2ccncc2)[C@@H]2CS(=O)(=O)C[C@@H]21,-11.9
6,Cc1noc([C@@]23CCO[C@@H]2CCN(C(=O)c2c(C)noc2C)C3)n1,-20.2
7,CCN1CC[C@@]2(C(=O)N(C)C)CCN(S(=O)(=O)c3ccccc3)CC[C@@H]12,-6.35
8,Fc1cnc(N2CCO[C@H]3[C@H](OCCN4CCCC4)CC[C@@H]32)nc1,-0.916
9,NC(=O)c1cc2c(nc1N1C[C@H]3OC(=O)N(C4CCCC4)[C@H]3C1)CCC2,3.22
10,COc1cc2c(cc1-c1nc3c(cnn3C(C)C(C)C)[nH]1)OCO2 (stereo unspecified),-3.85
11,O=C(CN1C[C@H]2CC[C@@H]1CN(Cc1ccccn1)C2)Nc1ccccc1,-28.1
12,Cc1ccoc1C(=O)N1C[C@@H](OCC2CCOCC2)[C@H]2OCCC[C@H]21,-0.469
13,O=C(c1ccnnc1)N1CCN2C[C@H](OCc3ccccn3)C[C@H]2C1,0.376
14,CCCN1CCN(C(=O)c2cnc(C)nc2)[C@H]2CS(=O)(=O)C[C@H]21,5.85
15,COCC(=O)N1CCC[C@]2(C(=O)N(C)C)CN(c3ccccn3)C[C@@H]2C1,-0.178
16,CC(C)OC(=O)N1C[C@H]2CC[C@@H]1CN(C(=O)c1ccccc1)C2,-3.47
17,CN(C)CCN1C[C@@H]2OCCN(Cc3cnn(C)c3)[C@@H]2C1,12
18,CN(C)S(=O)(=O)N1CC[C@]2(O)CCN(Cc3cccc(C#N)c3)C[C@@H]2C1,-12.9
19,CC(C)N1CC[C@H]2[C@H](C[C@@H](Cn3cncn3)N2c2nccs2)C1,9.71
20,NS(=O)(=O)N1CCc2ccc(NC(=O)Cc3ccc(F)cc3)cc21,70.3
21,CCOCC1C[C@@H]2OCCN(C(=O)c3ccc[nH]3)[C@H]2C1 (stereo partly specified),-16.1
22,CC(C)(C)c1ccc(CN2C[C@H]3C[C@H](O)C[C@H]3C2)c(OCC(N)=O)c1,2.62
23,COCCN1CCN(C(=O)c2ccccc2C(C)=O)[C@H]2CS(=O)(=O)C[C@H]21,-4.44
24,NS(=O)(=O)N1CCc2ccc(NC(=O)Cc3ccccc3F)cc21,21.3
25,Cc1cnc(N2C[C@H]3CCN(CC4CC4)C[C@H]3C2)nc1,-8.8
26,O=C1CC[C@]2(CC[C@@H](NCc3cccnc3)CC2)N1Cc1ccccc1,9.66

row,SMILES,Percent Effect [%]
1,COc1ccc(CN2C[C@H]3C[C@H](C(=O)Nc4cccnc4)[C@@H](C2)O3)cc1,7.77
2,O=C(NC1CCC1)[C@@H]1C[C@@H]2CCN(Cc3cccs3)C[C@@H]2O1,-6.23
3,O[C@@H]1C[C@@](CNCC2CCCC2)(COc2cccnc2)C[C@@H]1O,-0.271
4,CCN1CC[C@@]2(C(=O)N3CCOCC3)CCN(C(=O)CC(C)C)CC[C@@H]12,-11.5
5,COc1cc(CN2CCCCCC2c2cccs2)cc(OC)c1O (stereo unspecified),52.1
6,Cc1cccc(CN2C[C@@H]3CN(C(=O)c4ccsc4)C[C@@H]3C2=O)c1,5.73
7,Cc1ncsc1CN1C[C@@H](OCC(=O)N(C)C)[C@H]2OCCC[C@H]21,-2.89
8,CC1=N[C@@]2(CC[C@@H]3CN(Cc4cccc(Cl)c4)C[C@@H]32)C(=O)N1CC1CC1,3.49
9,Cc1cccc(CN2C(=O)CO[C@@H]3CN(C4CCOCC4)C[C@H]32)c1,-8.98
10,COCCN1C[C@H]2CC[C@@H]1CN(C(=O)c1ccc(Cl)cc1)C2,2.81
11,COc1cc(CN2CCCCCC2c2cccs2)cc(OC)c1OC (stereo unspecified),1.65
12,Cc1cccc(CN2CC[C@H]3C[C@H](C)O[C@@H]3C2)n1,-3.13
13,COc1ccc(CN2C[C@@H](N(C)Cc3ccco3)[C@H]3OCCC[C@H]32)cc1,8.12
14,CC(=O)N1CCC(c2cncc(N3CCOCC3)n2)CC1,55.4
15,CCN(CC)Cc1cc(C(=O)N2CC[C@@]3(O)CCCC[C@H]3C2)c(C)o1,-7.09
16,CN1C[C@H]2C[C@H](C(=O)Nc3cccnc3)[C@@H](C1)O2,-5.71
17,CC(=O)N1CCC(c2cncc(N3CCCCCC3)n2)CC1,-8.81
18,Cc1cccc(CN2C(=O)CC[C@H]3[C@@H]2CCN3CC(=O)N(C)C)n1,2.64
19,Cc1nc(-c2ccc(CC(=O)N3CCNC(=O)C3)cc2)cs1,-0.00295
20,CC(C)N1C[C@@H]2CN(C(=O)NCc3ccccc3)CCC[C@]2(C(=O)O)C1,-0.327
21,Cc1nc2cc(C3CCN(Cc4cccc(F)c4F)C3)nn2c(O)c1C (stereo unspecified),4.6
22,Cc1cccc(CN2CCCC[C@H]3CN(c4ncccn4)C[C@H]32)c1,3.15
23,Cc1cc(C)n(CCCC(=O)N2CC[C@H]3NCCC[C@]3(CO)C2)n1,-5.5
24,O=C(N1CCOCC1)N1C[C@H]2CC[C@@H]1CN(C1Cc3ccccc3C1)C2,4.16
25,O=C(C1=CCCC1)N1C[C@@H]2COC[C@]2(COCC2CC2)C1,-3.2
26,COCCC(=O)N1CCC2(COCc3c(C)nc(NCC4CC4)nc32)C1 (stereo unspecified),11.8

row,SMILES,Percent Effect [%]
1,Cc1noc([C@H]2COC[C@H]3CN(C(=O)Cc4cccs4)C[C@H]32)n1,-9.33
2,O=C(NCc1ccccn1)[C@H]1COC[C@H]2CN(CC3CC3)C[C@H]21,7.53
3,c1ccc(CO[C@H]2C[C@@H]3CN(Cc4cncnc4)C[C@@H]3C2)cc1,-9.01
4,Cc1nccc([C@@H]2C[C@@H]3CCN(Cc4c(C)noc4C)C[C@H]3O2)n1,9.38
5,CCCc1nc(N2CCCN3CCC[C@H]3C2)c2cnn(C)c2n1,7.09
6,Cc1ccc(CN2CCO[C@@H]3C[C@@H](C(=O)NC(C)C)C[C@H]32)o1,-8.36
7,O=C([C@H]1COC[C@H]2CN(Cc3ccco3)C[C@H]21)N1CCCO1,3.57
8,C[C@H]1C[C@H]2CN(C(=O)CCc3ccccc3)CC[C@H]2O1,-7.99
9,Cc1noc(C)c1CN1C[C@H]2CNC[C@H]2C1,3.63
10,Cc1nc(NCC2CC2)nc2c1COCC21CCN(C(=O)C(C)(C)C)C1 (stereo unspecified),97.5
11,Cc1cnc(N2C[C@@H]3[C@@H](C(=O)NC(C)C)CCS(=O)(=O)[C@@H]3C2)nc1,8.69
12,COCCN1C[C@@H]2[C@@H](OC)CCN(S(=O)(=O)c3cccnc3)[C@@H]2C1,-10.6
13,Cc1nc(COC[C@@]23CCC[C@@H]2CN(Cc2cnn(C)c2)C3)cs1,2.95
14,CN(C)S(=O)(=O)N1CCO[C@H]2[C@H](Oc3cccnc3)CC[C@@H]21,-10.1
15,Cn1cc(C(=O)NC[C@H]2OC[C@@H]3CCN(C4CCOCC4)C[C@@H]32)cn1,-8.58
16,CC(=O)N1CCC(c2cncc(N3CCC(O)C3)n2)CC1 (stereo unspecified),-28.1
17,CCN1C[C@H]2CCN(C(=O)c3cc[nH]n3)CC[C@H]2S1(=O)=O,-1.84
18,c1cc(CN2CCO[C@@H]3CNC[C@@H]32)co1,-6.86
19,N#Cc1cccc(CN2CC[C@@H]3[C@@H]2CC(=O)N3CCN2CCCC2)c1,-6.88
20,Cc1nc(CN2CCO[C@@H]3CN(Cc4ccccn4)CC[C@@H]3C2)cs1,-1.41
21,CN1C[C@H]2CN(C(=O)c3ccc4c(c3)OCO4)CCN2C1=O,-1.11
22,CNC(=O)[C@H]1C[C@@H]2CN(C(=O)c3ccsc3)C[C@@H]2N1S(C)(=O)=O,-13.7
23,Cc1noc([C@@H]2C[C@H]3CN(Cc4ccc5c(c4)OCO5)C[C@H]3O2)n1,2.95
